Experimental data: PubChem BioAssay (NCI)
About 83,000 compounds went through this panel and 20% of them were active in at least one assay; those are over-represented in the sample as a whole.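 The test compound was applied at a single concentration to cells in 96-well plates for 48 hours, and percent growth was recorded.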 Activity calls are given as the source filed them. How the source made its calls: active means growth percent below 10; inactive means the rest.

These molecules were tested on OVCAR-3 ovarian (assay: NCI-60 one-dose screen, 48 h (100 = growth as untreated, 0 = no growth, -100 = all killed)). Conditions: 10 µM unless noted.
In the case of `CC1CC2Oc3ccc(Cl)cc3C(=O)N2O1` (stereo not drawn), the growth is reported as 114% (inactive). With `COc1cccc(C(=O)NCCNc2cc(-c3cn(-c4ccccc4)nc3-c3cccc(OC)c3)ccn2)c1` the growth was 54.5% (inactive). `CN(C)c1ccc(-c2ccc3[nH]c(=O)nc(-c4ccccc4)c3c2)cn1` was tested, and the growth was 5.38% (active). In the case of `CCN(CC)CCCCCCNc1cc(OC)c(Cl)c2cccnc12`, the growth is reported as 66.9% (inactive). `NC(=N\N=C/c1ccccc1[N+](=O)[O-])/C(N)=N\N=C/c1ccccc1[N+](=O)[O-]` was tested, and the growth was 116% (inactive). In the case of `C[n+]1cc2cc(C(N)=O)[nH]c3c(=N)c(Cl)c(N)c1c23`, the growth is reported as 63.1% (inactive). For `COc1ccc(C2=Nc3c(N)ncnc3NC(c3ccc4c(c3)OCO4)C2)cc1` (stereo not drawn), the growth was 100% (inactive). In the case of `CCN(CC)CCN1C(=O)c2c(c(C)c3c(oc4cc(O)ccc43)c2C)C1=O`, the growth is reported as -88% (active). In the case of `O=C(Nc1ccccc1Cl)Oc1ccc(-c2ccccc2)cc1`, the growth is reported as 150% (inactive). For `O=C1/C(=C/c2ccc(F)cc2)C=C(c2ccccc2)N1CCc1ccccc1`, the growth was 53.1% (inactive). In the case of `Cc1cc(Cl)ccc1Nc1nc(C(F)(F)F)ccc1C(=O)N/N=C/c1ccc(N(C)C)cc1`, the growth is reported as 22.5% (inactive). With `CCN1CCN(c2cc(C)nc(NCc3cc(Nc4ccnc5cc(Cl)ccc45)ccc3F)n2)CC1` the growth was 101% (inactive). In the case of `CCN(CC)CCN1CC(O)=C(c2nc(-c3ccc(Cl)cc3)cs2)C1=N`, the growth is reported as 80.5% (inactive). For `CC(=O)n1c(-c2ccc(Cl)cc2)nc2c(c1=O)C(c1ccc(Cl)cc1)c1sc3c(Cl)cccc3c1O2` (stereo not drawn), the growth was -50.4% (active). In the case of `CCN(CC)CCn1nc2c3c(cccc3c1=O)-c1ccccc1-2`, the growth is reported as 52.5% (inactive). With `Cc1cc(Cl)nc(NCc2cc(Nc3ccnc4cc(Cl)ccc34)ccc2F)n1` the growth was 53.4% (inactive). In the case of `O=C(NCCCNc1cc(-c2cn(-c3ccccc3)nc2-c2cccc(O)c2)ccn1)c1ccccc1`, the growth is reported as 45.8% (inactive). With `COc1ccc(-c2cc(-c3cc(OC)ccc3OC)nc(SCC(=O)c3ccccc3)c2C#N)cc1` the growth was 108% (inactive). In the case of `Nc1cc2c3c(cccc3c1)C(=O)N(CCN1CCCC1)C2=O`, the growth is reported as 49.9% (inactive). With `COc1ccc(-c2csc(C3=C(O)CN(CCCN4CCCC4=O)C3=N)n2)cc1OC` the growth was 99.4% (inactive). With `CCCCn1c(=O)c2c(nc(NCCc3ccc(O)c(O)c3)n2CCC)n(CCCC)c1=O` the growth was 65.2% (inactive). With `N#C/C(=C/C=C/c1cccc(Cl)c1)S(=O)c1ccccc1` (stereo not drawn) the growth was -86.1% (active). In the case of `O=C1OC(c2nc3ccccc3s2)=C/C1=C\c1ccc(O)cc1`, the growth is reported as 110% (inactive). With `CC/C=C\CCC/C=C1/C(=O)C=C[C@@H]1C/C=C\CCCC(=O)O` the growth was 43.6% (inactive). `CC(=O)C(C)Cc1cc2c(cc1C)C(C)(C)CCC2(C)C` (stereo not drawn) was tested, and the growth was 108% (inactive). With `O=[N+]([O-])c1ccc(C2CC(c3ccccc3)=Nc3ccccc3S2)cc1` (stereo not drawn) the growth was 83.9% (inactive). With `COc1ccc(-c2nc3c(c(=O)n2C(C)=O)C(c2ccc(Cl)cc2)c2sc4c(Cl)cccc4c2O3)cc1` (stereo not drawn) the growth was -71.4% (active). In the case of `FC(F)(F)c1cc(Nc2ccc3cc(OCCCN4CCOCC4)ccc3n2)ccc1Cl`, the growth is reported as 48.1% (inactive). In the case of `CC(C)CCC[C@@H](C)[C@H]1CC[C@H]2[C@@H](Nc3ccc(O)cc3)CCC[C@]12C`, the growth is reported as 84.8% (inactive). `O=C(N/N=C/c1ccncc1)c1ccc(C(F)(F)F)nc1Nc1cccc(C(F)(F)F)c1` was tested, and the growth was 1.03% (active). `COC(=O)[C@]12CC[C@@H](C)[C@H](C)[C@@H]1C1=CC[C@@H]3[C@@]4(C)C(C=O)=C[C@@](C)(COC(C)=O)[C@@H]4C(=O)C[C@@]3(C)[C@]1(C)CC2` was tested, and the growth was 39.1% (inactive). `O=C(Nc1ccccc1)Nc1cccc(Oc2nnc(Cl)c3ccccc23)c1` was tested, and the growth was 25.4% (inactive). In the case of `N#Cc1c(-c2ccccc2)cc(-c2ccc(Nc3nc(Nc4ccc(F)cc4)nc(Nc4ccc(F)cc4)n3)cc2)nc1N`, the growth is reported as 89.5% (inactive). In the case of `CCn1c(C)nc2cc(C(N)=O)ccc21`, the growth is reported as 105% (inactive). `O=C(/C=C/c1ccco1)c1ccc(Nc2nc(Nc3ccc(F)cc3)nc(Nc3ccc(Cl)cc3)n2)cc1` was tested, and the growth was 75% (inactive). `CC/C=C\C[C@H](O)C/C=C1/C(=O)C=C[C@@H]1C/C=C\CCCC(=O)OC` was tested, and the growth was -6.12% (active). With `N#Cc1c(-c2cccc(Cl)c2)cc(-c2cccc(Cl)c2)[nH]c1=O` the growth was 64.1% (inactive). For `O=C1CC(N2C(=O)/C(=C/C(Cl)=C\c3ccc([N+](=O)[O-])cc3)SC2=S)C(=O)N1c1ccc(O)cc1` (stereo not drawn), the growth was -16.4% (active).
